ELG1 repair inh – qHTS screen for small molecules that inhibit ELG1-dependent DNA repair in human embryonic kidney (HEK293T) cells expressing luciferase-tagged ELG1; HEK293T ELG1-luciferase reporter, luminescence, 16 h; DNA damage induced by 5-fluorouridine; Potency, µM (doses to about 46.1 µM), actives largely listed as inhibitors; 2.3% of 330,000 active; AID 504467, 2011; also: nearly all actives have a fitted effect of over 55% in size
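HEK293T cells expressing luciferase-tagged ELG1 (2,000/well) received 5-Fluorouridine plus compound or DMSO for 16 hr at 37 °C. Luciferase was read by ONE-Glo luminescence after 30 min at room temperature.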
IL1B secr inh – qHTS for Inhibitors of Inflammasome Signaling: IL-1-beta AlphaLISA Primary Screen; THP-1 LPS/ATP IL-1B secretion, AlphaLISA, 16 h; active compounds read low; activity change, % at 57.5 µM; 4.7% of 360,000 active; in the data active = activity change below about -50%; inconclusive = mostly about -30% to -49%
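THP-1 cells pretreated 1 hr with compounds (up to 57.5 uM final), then stimulated with LPS (250 ng/mL final) plus ATP (1.25 mM final); secreted IL-1B measured by AlphaLISA after 16 hr, decreased signal indicating inhibition.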
HT1080-NT tox – qHTS for induction of synthetic lethality in tumor cells producing 2HG: qHTS for the HT-1080-NT fibrosarcoma cell line; 1.6% of 360,000 active; HT-1080-NT fibrosarcoma viability, CellTiter-Glo ATP luminescence, 48 h; Potency, µM (doses to about 46.1 µM), most hits filed as cytotoxic;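 also: NT is the 2HG producing partner of a matched IDH1 knockdown line; nearly all actives have a fitted effect of over 55% in size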
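HT-1080-NT fibrosarcoma cells (2HG-overproducing), 750 cells/well in RPMI with 5% FBS, dosed after 2 h and incubated 48 h at 37C. CellTiter-Glo luminescence normalized to DMSO and no-cell wells; concentration-response curves fitted and classed.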
TDP1 cell CPT – qHTS for Inhibitors of human tyrosyl-DNA phosphodiesterase 1 (TDP1): qHTS in cells in presence of CPT; chicken DT40 Tdp1-/-;hTDP1 cells + 20 nM CPT, ATP luminescence, 48 h; Potency, µM (doses to about 46.2 µM), usual class: inhibitors; 12% of 420,000 active; AID 686979, 2013; also: nearly all actives have a fitted effect of over 55% in size
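Chicken DT40 Tdp1-/- cells complemented with human TDP1, 400 cells/well, exposed to compounds plus 20 nM camptothecin for at least 48 h at 37 C; viability read as ATP content by CellTiter-Glo luminescence.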
HT1080 IDH1KD tx – qHTS for induction of synthetic lethality in tumor cells producing 2HG: qHTS for the HT-1080-IDH1KD cell line. HT-1080 IDH1 knockdown viability, ATP luminescence, 48 h. Potency, µM (doses to about 46.1 µM), actives largely listed as cytotoxic. 2% of 360,000 active. AID 686971, 2013
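IDH1KD HT-1080 cells, 750/well, RPMI + 5% FBS; compound pinned after 2 h settling; 48 h, 37 °C; CellTiter-Glo luminescence; % activity normalised to DMSO and no-cell wells; curves fitted, classed by r2 and efficacy.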
DT40 TDP1 no CPT – qHTS for Inhibitors of human tyrosyl-DNA phosphodiesterase 1 (TDP1): qHTS in cells in absence of CPT. DT40 Tdp1-/- hTDP1 cells, no CPT, ATP luminescence, 48 h. Potency, µM (doses to about 46.2 µM), hits mostly inhibitors. 15% of 420,000 active; also: nearly all actives have a fitted effect of over 55% in size
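Cells were dispensed at 400 per well, compounds added by pin tool, plates incubated ≥48 hr at 37 °C, then CellTiter-Glo added for 30 min at room temperature before luminescence reading. Line: DT40 Tdp1-/- complemented with hTDP1; camptothecin omitted.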
Each line names hits and unclear results; the compound was inactive in the other large screens. Sampled rows, rich in hits. Any-hit rate of the full collection: about 19%. Unless noted, calls follow the shape of the dose curve; as a rule, active = well fitted curve in the direction sought with a large enough effect; inconclusive = small, poorly fitted or top-dose-only effect, or another doubt; inactive = no such curve, though single readings can be large; an effect the other way counts as inactive or inconclusive.

Cc1ccc(S(=O)(=O)N2CCOCC2)cc1C(=O)Nc1ccc(-c2cn3ccsc3n2)cc1	ELG1 repair inh 18µM, TDP1 cell CPT 11µM, DT40 TDP1 no CPT 11µM
Cc1c(C(=O)Nc2ccc(F)cc2)oc2ccc(S(=O)(=O)N3CC(C)CC(C)C3)cc12 (stereo unspecified)	ELG1 repair inh inconclusive, TDP1 cell CPT 18µM, DT40 TDP1 no CPT 15µM
CCc1nc2ccccc2c(=O)n1NC(=O)c1c(O)c2ccccc2[nH]c1=O	TDP1 cell CPT 21µM, DT40 TDP1 no CPT 18µM
CCN(C(=S)NC(=O)CCc1ccccc1)c1ccccc1	IL1B secr inh inconclusive, TDP1 cell CPT inconclusive, DT40 TDP1 no CPT inconclusive
CC(=O)c1ccc(NC(=S)NNC(=O)c2ccncc2)cc1	ELG1 repair inh inconclusive
O=c1oc2ccccc2nc1/C=C(\O)c1ccccc1	TDP1 cell CPT inconclusive, DT40 TDP1 no CPT inconclusive
CCOC(=O)c1cccc(NC(=O)C2CCN(S(=O)(=O)c3ccc4c(c3)oc(=O)n4C)CC2)c1	TDP1 cell CPT inconclusive, DT40 TDP1 no CPT 21µM (no result: ELG1 repair inh, IL1B secr inh, HT1080-NT tox, HT1080 IDH1KD tx)
CC(CN1CCN(CCOCCO)CC1)CN1c2ccccc2Sc2ccc(Cl)cc21 (stereo unspecified)	HT1080-NT tox 23.1µM, TDP1 cell CPT inconclusive, HT1080 IDH1KD tx inconclusive, DT40 TDP1 no CPT inconclusive (no result: ELG1 repair inh)
Cc1ccc(Cn2c(SCC(C)C)nc3c2c(=O)n(C)c(=O)n3C)cc1	ELG1 repair inh inconclusive, TDP1 cell CPT 25.9µM, DT40 TDP1 no CPT 25.9µM
C[C@H](O)[C@@H]1C(=O)N2CCc3c([nH]c4ccccc34)[C@@H]2C[C@@H]1N(C)C(=O)c1ccco1	TDP1 cell CPT inconclusive (no result: ELG1 repair inh)
O=C(COC(=O)c1cccnc1SCC(=O)NCc1ccccc1)NCc1ccccc1	TDP1 cell CPT 23.1µM, HT1080 IDH1KD tx inconclusive, DT40 TDP1 no CPT inconclusive
O=c1c2ccccc2nc(-c2ccoc2)n1CCc1ccccc1	ELG1 repair inh inconclusive, TDP1 cell CPT 7.3µM, DT40 TDP1 no CPT 6.5µM
C[C@H](CO)N1C[C@H](C)[C@@H](CN(C)Cc2ccncc2)Oc2c(NC(=O)CCCCCC(=O)Nc3ccccc3N)cccc2C1=O	TDP1 cell CPT inconclusive, DT40 TDP1 no CPT 23µM
COc1cccc(OCCCn2cc(/C=C3/C(=N)N4C=C(C)SC4=NC3=O)c3ccccc32)c1	HT1080-NT tox inconclusive, TDP1 cell CPT 8.2µM, HT1080 IDH1KD tx inconclusive, DT40 TDP1 no CPT 6.5µM
O=c1c(Cl)c(Cl)cnn1Cc1nnc(-c2ccc(Cl)cc2)o1	ELG1 repair inh inconclusive, IL1B secr inh -101, HT1080-NT tox 16µM, TDP1 cell CPT 0.82µM, HT1080 IDH1KD tx 8.2µM, DT40 TDP1 no CPT 0.92µM
Cc1onc(-c2c(F)cccc2Cl)c1C(=O)O/N=C(\N)c1ccc([N+](=O)[O-])o1	HT1080 IDH1KD tx 12µM (no result: IL1B secr inh)
C[C@@H]1CN([C@@H](C)CO)C(=O)CCCn2nncc2CO[C@H]1CN(C)Cc1cccc(C(F)(F)F)c1	none (no result: ELG1 repair inh)
OC1CC2CCC(C1)N2CCCN1c2ccccc2Sc2ccc(Cl)cc21 (stereo unspecified)	IL1B secr inh -80.7, HT1080-NT tox inconclusive, TDP1 cell CPT 23.1µM, HT1080 IDH1KD tx 4.61µM, DT40 TDP1 no CPT 14.6µM (no result: ELG1 repair inh)
O=C(c1ccc(Cn2c(=S)[nH]c3cc4c(cc3c2=O)OCO4)cc1)N1CCN(c2ncccn2)CC1	ELG1 repair inh 7.3µM (no result: IL1B secr inh, HT1080-NT tox, TDP1 cell CPT, HT1080 IDH1KD tx, DT40 TDP1 no CPT)
C=CCCC(=O)N1C[C@H]2CON(C)[C@H]2C[C@H]1c1ccc(N2CCCCC2)cc1	none (no result: ELG1 repair inh)
Cc1cccc(CSc2ncc(Cl)c(C(=O)Nc3nc4ccc(F)cc4s3)n2)c1	none (no result: ELG1 repair inh, IL1B secr inh, HT1080-NT tox, HT1080 IDH1KD tx)
Cc1ccc(C(=O)Nn2cnc3ccccc3c2=O)cc1C	ELG1 repair inh inconclusive
